In PubChem BioAssay AID485317 (Broad Institute, 2010) one finds inhibition data, which are given here for 94 compounds.

In all, about 290,000 compounds went through this assay and about 11,000 (3.8%) were called active.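 Rule for the calls: active = mean replicate inhibition above about 79%, with every replicate also reaching it (limit read from the data); inconclusive = only one of the two criteria met; inactive = mean below limit and not every replicate reaching it.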 Shown is part of a subset that was picked to be rich in actives.

In the assay the target is FAD-linked sulfhydryl oxidase ALR (Homo sapiens) (UniProt P55789). In words: inhibitors of human ALR sulfhydryl oxidase, primary screen, biochemical, H2O2 detection, HRP-luminol luminescence, single point (AID 485317). The note with it: purified ALR, DTT oxidation, active compounds read high, concentration not given here.
Chain of FAD-linked sulfhydryl oxidase ALR (Homo sapiens) (P55789 whole entry, looked up): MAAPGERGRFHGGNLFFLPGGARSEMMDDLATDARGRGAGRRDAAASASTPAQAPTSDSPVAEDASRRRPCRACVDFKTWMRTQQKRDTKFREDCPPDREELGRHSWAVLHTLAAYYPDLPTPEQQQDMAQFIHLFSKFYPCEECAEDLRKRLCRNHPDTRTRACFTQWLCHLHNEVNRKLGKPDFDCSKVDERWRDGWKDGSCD
In general, inhibition refers to the relative decrease from the control value, in per cent. Consider `CCCCN(C1CCS(=O)(=O)C1)S(=O)(=O)c1ccc(C(C)C)cc1` (centres undefined), for which the inhibition is -1.06% (inactive).
The figure for `COc1ccc(C(=O)Oc2cc(/C=N/NS(=O)(=O)c3ccc(C)cc3)ccc2OC)cc1` is -2.65% (inactive); for `Cc1ccccc1NC(=O)CSC1=NCCN1` it is 99.1% (active).
Take `O=C(CN1C2=NCCN2c2ccccc21)c1cccs1`: the inhibition is 17.3% (inactive).
Take `CCOc1cc(/C=N/NC(=O)CN2CCCCC2)ccc1O`: the inhibition was 98.9% (active).
Turning to `COc1cc(C(=O)NCc2ccncc2)cc(Br)c1OCc1ccccc1`, the inhibition was -6.06% (inactive).
Then `CC1(NC(=O)CCS(=O)(=O)c2ccc(Cl)cc2)CCS(=O)(=O)C1` (centres undefined), with -4.01% (inactive); and `NNC(=O)COc1ccc(C2SCCS2)cc1`, with 89.6% (active); and `CC(C)(C)c1ccc(OC2=CS(=O)(=O)c3ccccc32)cc1`, with 4.58% (inactive).
The figure for `Cc1ccc(Cl)cc1NC(=O)C1CCCN(c2cnccn2)C1` (centres undefined) is -6.26% (inactive).
The figure for `Cc1cc(C)cc(NC(=O)CSCc2cnn(-c3ccccc3)c2-n2cccc2)c1` is -4.84% (inactive); for `O=C(COc1ccc(Cl)cc1)Nc1ccc2c(c1)OCO2` it is -11.8% (inactive).
In the case of `O=C(Nc1ccc2c(c1)OCO2)C1CC1(Cl)Cl` (centres undefined), the inhibition is -6.35% (inactive).
`COc1ccccc1C(=O)N1CCN=C1SCc1cccnc1`: the inhibition is 96.4% (active).
The figure for `Cc1nc2cc(NC(=O)Nc3cccc(F)c3)ccc2n1C` is -7.89% (inactive); for `COc1ccc2[nH]c(C(=O)N/N=C/c3cc(OC)c(OC)c(OC)c3)cc2c1` it is 90.9% (active).
The figure for `O=C(CN1CCN(c2cccc(Cl)c2)CC1)Nc1ccc(S(=O)(=O)N2CCOCC2)cc1` is -14.5% (inactive); for `CC1=C(C(=O)NC2CC(C)(C)Cc3c2cnn3-c2ccc(C)cc2)OCCO1` (centres undefined) it is -16.8% (inactive).
The figure for `COC(=O)C1=C(C)N(c2ccc(Br)cc2)C(=O)/C1=C\c1ccco1` is 3.31% (inactive); for `NC(=O)CSc1nnc(NC(=O)c2ccc3ccccc3c2)s1` it is -2.49% (inactive).
Consider `CCOC(=O)CSC1=N/C(=C/c2ccc(-n3cncn3)cc2)C(=O)N1C(C)=O`, for which the inhibition was 97.6% (active).
Then `CCCCOC(=O)CNc1nnc(SCC(=O)OCC)[nH]c1=O`, with 100% (active).
In the case of `O=C(NCCc1ccc(Cl)cc1)c1cccc(N2CCCC2=O)c1`, the inhibition was 2.63% (inactive).
As to `COc1ccc([C@H]2CC(=O)C=C(/C=C/c3ccccc3)C2)cc1`, the inhibition was 1.57% (inactive).
Consider `C[C@H](OC(=O)n1ccnc1)[C@@H]1O[C@@]2(C)CCC[C@@H]1O2`, for which the inhibition is 4.53% (inactive).
Then `Cc1ccc(OCC(=O)NC(C)c2ccccc2)cc1C` (centres undefined), with -10.2% (inactive); and `O=C1CSC(=S)N1c1ccc(O)cc1`, with 91.3% (active).
Then `OCc1ccc(-c2ccccc2)c(-c2ccccc2)c1`, with -3.81% (inactive).
The figure for `CCOc1ccc(NC(=O)c2ccc(NC(=O)COC(=O)c3ccc(NC(=O)CC#N)cc3)cc2)cc1` is 1.83% (inactive); for `Cc1cc(C(=O)CC#N)c(C)n1-c1c(C)n(C)n(-c2ccccc2)c1=O` it is 14.7% (inactive); for `O=C(COC(=O)c1cc(S(=O)(=O)N2CCOCC2)ccc1Cl)NCCc1ccccc1` it is -0.788% (inactive).
Consider `Cc1ccc(CN2CCN(c3ccccc3Cl)CC2)o1`, for which the inhibition is 2% (inactive).
Then `Cc1cc(NC(=O)COC(=O)COc2ccc(Cl)cc2C)c([N+](=O)[O-])cc1C`, with 89.5% (active); and `Cc1ccc(C(=O)Nc2ccccc2-c2ccccc2)cc1S(=O)(=O)Nc1ccccc1`, with -2.08% (inactive); and `CCCNC(=O)c1ccc(N2CCC3(CC2)CC(c2cccc(Br)c2)=NO3)c(NC(=O)c2ccco2)c1`, with 6.36% (inactive).
Then `O=C(O)c1cccc(S(=O)(=O)N2CC=C(c3ccccc3)CC2)c1`, with 3.35% (inactive).
Consider `CC(OC(=O)c1ccc(Cl)cc1O)C(=O)NCCC1=CCCCC1` (centres undefined), for which the inhibition is -2.95% (inactive).
Turning to `Cc1cc(=O)[nH]c(SCC(N)=O)c1C#N`, the inhibition was -1.22% (inactive).
`O=C(c1ccncc1)N1CCN(S(=O)(=O)c2cccc([N+](=O)[O-])c2)CC1`: the inhibition was -48.9% (inactive).
`O=C(CN1C(=O)C2C3CCC(C3)C2C1=O)Oc1ccc2ccccc2c1` (centres undefined): the inhibition is -1.46% (inactive).
Then `COc1ccc(C(=O)N2CCN(c3ccc(C(C)=O)cc3F)CC2)cc1S(=O)(=O)NC1CC1`, with 2.33% (inactive); and `CSc1nnc(NC(=O)c2nc(S(=O)(=O)Cc3ccc(C)cc3)ncc2Cl)s1`, with 8.89% (inactive).
In the case of `CCOC(=O)C1CCN(CC(=O)Nc2ccc(OC)c(S(=O)(=O)N3CCCCC3)c2)CC1`, the inhibition was -8.75% (inactive).
For the compound `S=C(NCc1ccco1)NCc1ccccc1Cl`, the inhibition was -9.19% (inactive).
Consider `Cc1cc(NC(=O)C(C)SCC(=O)Nc2ccccc2N2CCCCC2)no1` (centres undefined), for which the inhibition was 2.47% (inactive).
As to `CN(C(=O)c1cccc(NC(=O)Cc2ccc([N+](=O)[O-])cc2)c1)C1CCC1`, the inhibition is -1.83% (inactive).
The figure for `CC(C)NC(=O)c1ccccc1S(=O)c1ccccc1C#N` (centres undefined) is 99.6% (active); for `COC(=O)c1sc(-c2ccc(C(C)(C)C)cc2)cc1NC(=O)/C=C/C(=O)O` it is 98.3% (active).
On to `NC(=O)Nc1ccc(C(=O)OCC(=O)NC2CCCc3ccccc32)cc1` (centres undefined), for which the inhibition is -2.38% (inactive).
The figure for `O=C(NCCCN1CCOCC1)c1cnn2c(-c3ccccc3)cc(-c3ccccc3)nc12` is 94.1% (active); for `COc1ccc(S(=O)(=O)N2CCOCC2)cc1NC(=O)Cc1c(F)cccc1Cl` it is -4.89% (inactive); for `O=C(OCC(=O)N1CCCCCC1)c1ccc(Br)c(S(=O)(=O)N2CCOCC2)c1` it is -8.29% (inactive).
As for `CC1=CC(C)(C)Nc2ccc(OC(=O)CN3C(=O)C4CCCCC4C3=O)cc21` (centres undefined), the inhibition was 85.4% (active).
Then `COc1ccc(-c2nnc(SCC(=O)c3ccc4c(c3)OCCO4)o2)cc1`, with 4.53% (inactive).
Then `COc1ccccc1OCCNC(=O)C(CCSC)NC(=O)COc1ccccc1` (centres undefined), with 0.393% (inactive); and `COc1cc(/C=N/NC(=O)c2cc(-c3ccccc3C)nc3ccccc23)cc(OC)c1O`, with -3.08% (inactive); and `Cc1onc(-c2c(F)cccc2Cl)c1C(=O)OCC(=O)N1C(C)CCCC1C` (centres undefined), with -4.37% (inactive).
Then `CC(=O)Nc1ccc(NC(=O)COC(=O)c2ccccc2C(=O)c2ccccc2)cc1`, with 0.353% (inactive); and `CCC(=O)N1c2ccc(S(=O)(=O)CCC(=O)N3CCN(c4ccccc4)CC3)cc2CC1C` (centres undefined), with 98.5% (active).
In the case of `Cc1nc2ccc(C(=O)O)cc2[nH]1`, the inhibition is -25.4% (inactive).
On to `Cc1ccc(C(=O)NC(=S)NCc2cccnc2)cc1`, for which the inhibition was 24.9% (inactive).
The figure for `COc1ccc(C(=O)N2CCN(c3ncccn3)CC2)cc1S(=O)(=O)N1CCOCC1` is -2.44% (inactive); for `Cc1ccc(-c2nn(-c3ccc(F)cc3)cc2C(=O)NCC(c2cccs2)N2CCOCC2)cc1` (centres undefined) it is -3.7% (inactive).
In the case of `COc1ccc(N/N=C2/CCCCC2=O)cc1`, the inhibition is 99.4% (active).
On to `O=C(CCc1ccc(S(=O)(=O)N2CCOCC2)cc1)OCC(=O)c1ccc(Br)cc1`, for which the inhibition was 3.41% (inactive).
The figure for `Cc1ccc2c(c1)C1CN(C)CCC1N2S(=O)(=O)c1cccc(F)c1` (centres undefined) is 22.1% (inactive); for `COc1cccc(-c2ccc3c(c2)S(=O)(=O)c2cccc(C(=O)O)c2C3=O)c1OC` it is -0.409% (inactive).
With `CCCC[C@@H]1CN=C(N)N1CCCC`, the inhibition was 4.8% (inactive).
Regarding `CC(=O)CC(CC(=O)NC1CCCCC1)c1ccccc1` (centres undefined), the inhibition is -6.14% (inactive).
The figure for `CC(=NCc1ccco1)C1=C(O)c2ccccc2C1=O` is 2.24% (inactive); for `CC(C)(C)OC(=O)C[C@@H]1C/C=C\C[C@@H](CC(=O)N[C@H](CO)Cc2ccccc2)C(=O)NCCOC1=O` it is 1.41% (inactive).
The figure for `O=c1cnnc(Nc2ccccc2)[nH]1` is 1.2% (inactive); for `COc1cccc(NC(=O)CCc2nnc3ccc(N4CCC(C)CC4)nn23)c1` it is -1.49% (inactive); for `CC1(C)OC(=O)C(=CSc2ccc(C(C)(C)C)cc2)C(=O)O1` it is 97.7% (active).
The figure for `O=C(C1=C(O)C(=O)N(c2ncccn2)C1c1cccs1)c1ccco1` (centres undefined) is 21.9% (inactive); for `CC(OC(=O)c1ccc(S(=O)(=O)N2CCOCC2)cc1)c1ccccc1` (centres undefined) it is -21.1% (inactive).
Consider `CCN(CC)CCn1c2c(c(SCC(=O)Nc3ccc(C(C)C)cc3)nc1=O)CCC2`, for which the inhibition was -219% (inactive).
The figure for `Cc1cc(C)cc(OCC(=O)Nc2ccc(N3CCOCC3)cc2N2CCOCC2)c1` is 7.88% (inactive).
Turning to `CC(C)CC1NC(=O)c2cc(Cl)ccc2-n2c1nc1ccccc1c2=O` (centres undefined), the inhibition was -5.03% (inactive).
The figure for `O=C(CSC1CC(=O)N(CCc2ccccc2)C1=O)Nc1ccc(Cl)cc1` (centres undefined) is 93.5% (active).
In the case of `COC(=O)c1ccccc1NC(=S)NC(=O)c1ccccc1F`, the inhibition was 97.1% (active).
`O=C(NCCS(=O)(=O)N1CCN(c2ccc(F)cc2)CC1)c1ccc2c(c1)OCO2`: the inhibition is 1.71% (inactive).
As to `O=C(NNC(=O)c1ccc(-n2cncn2)c([N+](=O)[O-])c1)c1ccccc1`, the inhibition was -16.9% (inactive).
`Cc1c(C(=O)OCC(=O)N2CCCC2=O)oc2ccccc12`: the inhibition was -37.2% (inactive).
The figure for `COc1ccc(CNC(=O)COC(=O)C(CCSC)N2C(=O)c3ccccc3C2=O)cc1` (centres undefined) is -2.44% (inactive); for `COc1cccc(C2SCC(=O)N2c2cccc(C)c2)c1OC` (centres undefined) it is -42.2% (inactive); for `COc1ccccc1C(=O)NC(=O)COC(=O)c1ccco1` it is -0.0405% (inactive).
The figure for `O=C(CSc1ccc(-c2ccco2)nn1)Nc1cccc(F)c1` is -14% (inactive); for `Cc1cc(NC(=O)CSCc2nc(-c3cccc(Cl)c3)oc2C)no1` it is 96.6% (active).
As to `C=CC[C@H](CC(=O)NCCO)C(=O)N[C@@H](COC(=O)[C@@H](CC=C)Cc1ccc(F)cc1)Cc1c[nH]c2ccccc12`, the inhibition was 6.65% (inactive).
Then `COc1cc(Cl)c(C)cc1NC(=O)CSc1nnc(CN2CCCC2)o1`, with -7.65% (inactive); and `Nc1cccc(CCc2nc3ccccc3[nH]2)c1`, with 1.01% (inactive).
Then `O=C(O)c1ccc(Cn2c(=S)[nH]c3cc(Cl)ccc3c2=O)cc1`, with 94.9% (active).
Then `COc1cc(C=NNC(=O)c2cccnc2)ccc1OC(=O)c1ccccc1F`, with 20.1% (inactive).
